Screen size: about 400,000 compounds; about 5,500 (1.4%) were called active. Inconclusive results (about 9%) are left out. The entries come from a sample that favours actives as a whole. Unmarked numbers belong to inactive results. The call rests on the fitted dose curve; in most records, active means well fitted cell-killing curve with a large enough effect; inconclusive means small, poorly fitted or top-dose-only effect, or effect the other way; inactive means flat fitted curve, though single readings scatter.
assay: qHTS assay for MDR1-selective chemotherapeutics: Primary screen using the parental adenocarcinoma cell KB-3-1; details: KB-3-1 viability, CellTiter-Glo ATP luminescence, 72 h; series mostly up to 46.1 µM; activity change, negative = cytotoxic: at the top concentration; further: nearly all actives have a fitted effect of over 60% in size
From the text: A prime difficulty in effectively treating cancer is the development of cellular resistance to multiple structurally unrelated anticancer drugs, a phenomenon known as multidrug resistance (MDR). […] Numerous strategies to overcome P-gp-mediated MDR have been explored, including the design of drugs that evade recognition and efflux, and development of inhibitors to block efflux and restore drug accumulation. […] An alternative approach is to exploit resistance by identifying drugs that target MDR cells over the non-resistant parental cells from which they were selected. […] The development of MDR1-selective agents represents a new strategy for resolving multidrug resistance, as it remains a long-standing clinical challenge for cancer chemotherapy.
Our goal is to identify compounds that selectively kill P-gp-expressing MDR cells. We will identify MDR1-selective compounds by comparing toxicity of compounds in the screening library against parental, drug-naive (KB-3-1) adenocarcinoma cells as well as their drug-selected MDR sub-line (KB-V1). The differential toxicity of compounds against these two cell lines will be used to identify MDR1-selective compounds, whose cytotoxicity is potentiated, rather than diminished, by P-gp expression. This assay will be utilized to conduct a quantitative high-throughput screen (qHTS) in collaboration with the NIH Chemical Genomics Center to identify selective agents, and probe hits arising from the screen will be validated using secondary assays and characterized through a well-established follow-up research program. This screen was run against the entire NCGC library collection of about 400,000 compounds.
NIH Molecular Libraries Probe Production Network [MLPCN]
NIH Chemical Genomics Center [NCGC]
PI: Michael Gottesman PhD, National Cancer Institute, NIH
Briefly, 5 microL of media containing either KB-3-1 cells (columns 1-2, 4-48) are dispensed into Greiner white, treated solid-bottom 1536-well assay plates (media-only control is added to column 3). Compounds are then transferred via Kalypsys pin tool equipped with 1536-pin array (10 nL slotted pins, V&P Scientific, San Diego, CA). Following addition of compound, the plates are incubated at 37 degrees C for 72 hours. CellTiter-Glo (2.5 µL/well) is then added, and the plates are read in a ViewLux reader (Perkin-Elmer, clear luminescence filter, 1 second exposure, 1x binning) following a 10 minute incubation. All cells are dispensed in DMEM phenol-red free media containing 10% FBS.
Library plates were screened starting from the lowest and proceeding to the highest concentration. Vehicle-only plates, with DMSO being pin-transferred to columns 5-48, will be inserted uniformly at the beginning and the end of each library in order to monitor and record any shifts in the background, which can be affected by reagent dispensers or loss in enzyme activity over time. Screening data will be corrected, normalized, and concentration-effect relationships will be derived by using publicly-available NCGC, NCATS curve fitting algorithms (http://ncgc.nih.gov/pub/openhts).
On the % scale 0 is the no-effect control and ±100 the full control effect; potency means the concentration at half of the fitted maximal effect.

Point of comparison: COc1ccc(-c2ccc3ncnc(NCc4cccs4)c3c2)cc1OC, “activity change, negative = cytotoxic” value -8.64%. Against it:
- Cc1ccc(C(=O)Nc2ccc3[nH]c(=O)c(=O)[nH]c3c2)cc1 — higher, 11.4%
- O=C1O/C(=C\c2ccc(O)cc2)C(O)=C1c1ccc(O)cc1 — higher, 7.22%
- COc1ccc(NC(=O)C(c2ccccc2)N2Cc3ccccc3C2=O)cc1 (centres undefined) — higher, 11.2%
- COc1ccccc1C(c1nnnn1C(C)(C)C)N1CCN(Cc2ccccc2)CC1 (centres undefined) — higher, -8.17%
- COCCn1nnnc1C(c1cc2ccc(OC)cc2[nH]c1=O)N1CCc2ccccc2C1 (centres undefined) — higher, 0.603%
- CCC(=O)N1CCc2cc(S(=O)(=O)NC(C(=O)Nc3ccc(C(C)=O)cc3)C(C)C)ccc21 (centres undefined) — higher, 17.2%
- O=C(Cc1ccccc1)N/N=C/c1ccc(Cl)cc1Cl — higher, 0.793%
- O=C(CO/N=C/c1ccccc1O)NNC(=O)c1ccccc1Cl — higher, -2.68%
- Cc1ccc(S(=O)(=O)c2nc(-c3cccs3)oc2N2CCCCC2)cc1 — higher, 2.36%
- CC1CCCCC1NC(=O)COc1ccc(C#N)cc1 (centres undefined) — lower, -9.11%
- NS(=O)(=O)c1ccc2nc(NC(=O)COc3ccccc3)sc2c1 — higher, 2.49%
- Cc1ccc(CNC(=O)CSc2c(C)cnc3c2c(=O)n(C)c(=O)n3C)cc1 — higher, 7.68%
- O=C(CC1Oc2ccccc2NC1=O)NCc1ccc(F)cc1 (centres undefined) — higher, 7.27%
- COc1ccc(NC(=O)c2ccco2)cc1NC(=O)COc1ccc(C)c(C)c1 — lower, -10.5%
- c1ccc(-c2cc(N3CCCCC3)c3ccccc3n2)cc1 — higher, -8.21%
- Cc1ccc(C(CC(=O)O)Nc2nc(N3CCCCC3)nc(N3CCCCC3)n2)cc1 (centres undefined) — higher, -2.2%
- CCC(C)N(c1ccc(/C=C/c2ccnc3ccccc23)cc1)C(C)CC (centres undefined) — higher, 0%
- COc1ccc(CNC(=O)c2cc3cccc(OC)c3oc2=O)cc1 — higher, 3.72%
- COc1cc(NC(=O)CN2CCN(S(=O)(=O)c3ccc(Br)cc3)CC2)cc(OC)c1 — higher, 12.6%
- CCCn1c(=N)c(C(=O)NCc2ccccc2)cc2c(=O)n3cccc(C)c3nc21 — higher, 2.22%
- Cc1cccn2c(=O)c3cc(C(=O)NC(C)c4ccccc4)c(=N)n(CCCO)c3nc12 (centres undefined) — higher, -1.69%
- COc1cc(NS(=O)(=O)c2cccs2)cc(OC)c1 — higher, 7.71%
- CNC(=O)c1ccc(-c2nc(CN3CCc4ccccc43)c(C)o2)cc1 — lower, -9.03%
- Cc1cccc(-n2ncc(C(=O)N3CCC(C)CC3)c2C2CCN(C(=O)OC(C)(C)C)CC2)c1 — higher, 1.23%
- CS(=O)(=O)N(CC(=O)NCc1ccco1)c1ccc2c(c1)OCO2 — higher, -2.96%
- CC1(C(=O)Nc2cccnc2)Cc2c(-c3ccccc3)ccnc2O1 (centres undefined) — higher, -2.18%
- O=C(Cn1nnc(-c2ccc3c(c2)OCO3)n1)NCc1ccco1 — lower, -9.57%
- CC(=O)Nc1cccc(-c2ccnc3c2CC(C)(C(=O)NCc2ccco2)O3)c1 (centres undefined) — higher, -6.09%
- CC1=C(C(=O)OCc2ccc(C)cc2)C(c2c(Cl)cccc2Cl)CC(=O)N1 (centres undefined) — higher, 1.29%
- Cc1ccc2nc(COc3cccc(NC(=O)c4cccc(Cl)c4)c3)cc(=O)n2c1 — higher, 2.14%
- CCc1nc2ccc(C(=O)N3CCN(c4cc(Cl)ccc4C)CC3)cc2nc1CC — higher, 0%
- O=C(c1ccco1)N(Cc1cccs1)c1ccc(O)cc1 — higher, 3.03%
- CCOC(=O)C1=CC[C@@H](c2ccccc2)N(S(=O)(=O)c2ccc(C)cc2)[C@H]1c1cccc(OC)c1 — higher, -0.13%
- CCOC(=O)C1=CC[C@@H](c2ccccc2)N(S(=O)(=O)c2ccc(C)cc2)[C@H]1c1ccc(CC)cc1 — higher, -1.65%
- Cc1ccccc1CSCCNC(=O)C1CCN(S(=O)(=O)Cc2ccccc2)CC1 — higher, 5.62%
- CCCNC(=O)C1CCC(Cn2c(=O)c3sccc3n(Cc3ccccc3F)c2=O)CC1 (centres undefined) — higher, 3.19%
- CCOC(=O)c1ccc(NC(=O)c2ncn(-c3ccccc3)n2)cc1 — lower, -18.2%
- CCOc1ccc(CNC(=O)c2cc(-c3ccc(Cl)s3)nc3ccccc23)cc1 — higher, 7.73%
- CCc1cc2c(NC(Cc3ccccc3)C(=O)O)ncnc2s1 (centres undefined) — higher, 16.8%

With COc1ccc(OC)c(C(c2nnnn2C(C)(C)C)N2CCc3ccccc3C2)c1 (centres undefined) the Potency was 23.1 µM (active).
For O=C(NN=Cc1ccccc1O)NN=Cc1ccccc1O, the Potency was 14.6 µM (active).
With N#Cc1ccc(OCC(=O)Nc2nc(-c3ccccn3)cs2)cc1 the Potency was 16.4 µM (active).
For CC(Nc1nc(N2CCCC2)nc2ccccc12)c1ccccc1 (centres undefined), the Potency was 16.4 µM (active).
With Cc1cccn2c(=O)c3cc(C(=O)NCCN4CCOCC4)c(=N)n(Cc4cccnc4)c3nc12 the Potency was 8.2 µM (active).
With CC1(C(=O)NCc2ccco2)Cc2c(-c3ccc4c(c3)OCO4)ccnc2O1 (centres undefined) the Potency was 2.59 µM (active).
With CC(=O)Nc1cccc(-c2ccnc3c2CC(C)(C(=O)NCc2ccccc2)O3)c1 (centres undefined) the Potency was 2.91 µM (active).
For CCOC(=O)C1C(C)C(C(C)(C)C)N(S(=O)(=O)c2ccc(C)cc2)C1c1ccccc1 (centres undefined), the Potency was 23.1 µM (active).
With CCc1cc2c(N3CCN(c4nnc(CC)s4)CC3)ncnc2s1 the Potency was 9.2 µM (active).
